Experimental data as given in the supplement of paper PMC12282887.
± gives the standard deviation of the averaged measurements.

Key:
Assay in all cases: promoter activity interaction Z-score (Lux/OD deviation from empty-vector control); higher = stronger promoter induction by the compound
[1] = tested on: E. coli BW25113 acrABp lux reporter
Summary of the method: (§1)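 Low-copy luxCDABE promoter reporters were carried by E. coli BW25113, either wild type or lacking one of three genes, grown in 40 µl LB Lennox in 384-well plates at 37°C. Each compound was run at four 1:2 dilutions in biological duplicates, with OD600 and luminescence read every 30 min for 12 h. Integration used 0–8 h for wild type and 1–9 h for deletion strains, and wells under 10% of the median growth value were removed. Luminescence normalised to growth was fitted against a control, and the Z-transformed residual is the score.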

[2] = tested on: E. coli BW25113 marRABp lux reporter
Summary of the method: as §1

[3] = tested on: E. coli BW25113 micFp lux reporter
Summary of the method: as §1

[4] = tested on: E. coli BW25113 ompFp lux reporter
Summary of the method: as §1

[5] = tested on: E. coli BW25113 robp lux reporter
Summary of the method: as §1

[6] = tested on: E. coli BW25113 soxSp lux reporter
Summary of the method: as §1

[7] = tested on: E. coli BW25113 tolCp lux reporter
Summary of the method: as §1

[8] = 18.3 µg/ml, genetic background: wild type
[9] = 18.3 µg/ml, genetic background: ΔmarA
[10] = 18.3 µg/ml, genetic background: Δrob
[11] = 18.3 µg/ml, genetic background: ΔsoxS
[12] = 36.5 µg/ml, genetic background: wild type
[13] = 36.5 µg/ml, genetic background: ΔmarA
[14] = 36.5 µg/ml, genetic background: Δrob
[15] = 36.5 µg/ml, genetic background: ΔsoxS
[16] = 73.1 µg/ml, genetic background: wild type
[17] = 73.1 µg/ml, genetic background: ΔmarA
[18] = 73.1 µg/ml, genetic background: Δrob
[19] = 73.1 µg/ml, genetic background: ΔsoxS
[20] = 146.1 µg/ml, genetic background: wild type
[21] = 146.1 µg/ml, genetic background: ΔmarA
[22] = 146.1 µg/ml, genetic background: Δrob

## O=C(O)CN(CCN(CC(=O)O)CC(=O)O)CC(=O)O
[1]; [8]
  promoter activity interaction Z-score: -0.0934 ± 0.22
[1]; [9]
  promoter activity interaction Z-score: -0.603 ± 0.65
[1]; [10]
  promoter activity interaction Z-score: -0.36 ± 0.3
[1]; [11]
  promoter activity interaction Z-score: -0.525 ± 0.13
[1]; [12]
  promoter activity interaction Z-score: -0.397 ± 0.38
[1]; [13]
  promoter activity interaction Z-score: -0.546 ± 0.64
[1]; [14]
  promoter activity interaction Z-score: -0.8 ± 0.08
[1]; [15]
  promoter activity interaction Z-score: -0.688 ± 0.13
[1]; [16]
  promoter activity interaction Z-score: -0.174 ± 0.17
[1]; [17]
  promoter activity interaction Z-score: -0.55 ± 0.59
[1]; [18]
  promoter activity interaction Z-score: -0.865 ± 0.14
[1]; [19]
  promoter activity interaction Z-score: -0.724 ± 0.18
[1]; [20]
  promoter activity interaction Z-score: -0.36 ± 0.21
[1]; [21]
  promoter activity interaction Z-score: -1.25 ± 0.29
[1]; [22]
  promoter activity interaction Z-score: 0.682 ± 0.76
[2]; [8]
  promoter activity interaction Z-score: -0.176 ± 0.11
[2]; [9]
  promoter activity interaction Z-score: -0.48 ± 0.29
[2]; [10]
  promoter activity interaction Z-score: -0.224 ± 0.07
[2]; [11]
  promoter activity interaction Z-score: -0.191 ± 0.04
[2]; [12]
  promoter activity interaction Z-score: -0.238 ± 0.25
[2]; [13]
  promoter activity interaction Z-score: -0.327 ± 0.086
[2]; [14]
  promoter activity interaction Z-score: -0.221 ± 0.16
[2]; [15]
  promoter activity interaction Z-score: -0.276 ± 0.012
[2]; [16]
  promoter activity interaction Z-score: -0.3324 ± 0.002
[2]; [17]
  promoter activity interaction Z-score: -0.545 ± 0.11
[2]; [18]
  promoter activity interaction Z-score: -0.378 ± 0.066
[2]; [19]
  promoter activity interaction Z-score: -0.175 ± 0.04
[2]; [20]
  promoter activity interaction Z-score: 0.543 ± 0.16
[2]; [21]
  promoter activity interaction Z-score: 1.07 ± 0.021
[2]; [22]
  promoter activity interaction Z-score: 1.66 ± 0.58
[3]; [8]
  promoter activity interaction Z-score: 0.0311 ± 0.38
[3]; [9]
  promoter activity interaction Z-score: 0.0253 ± 0.09
[3]; [10]
  promoter activity interaction Z-score: -0.0661 ± 0.029
[3]; [11]
  promoter activity interaction Z-score: 0.33 ± 0.3
[3]; [12]
  promoter activity interaction Z-score: 0.187 ± 0.43
[3]; [13]
  promoter activity interaction Z-score: 0.106 ± 0.075
[3]; [14]
  promoter activity interaction Z-score: -0.0635 ± 0.073
[3]; [15]
  promoter activity interaction Z-score: 0.413 ± 0.38
[3]; [16]
  promoter activity interaction Z-score: 0.253 ± 0.014
[3]; [17]
  promoter activity interaction Z-score: 0.129 ± 0.061
[3]; [18]
  promoter activity interaction Z-score: 0.0924 ± 0.051
[3]; [19]
  promoter activity interaction Z-score: 0.66 ± 0.28
[3]; [20]
  promoter activity interaction Z-score: 1.76 ± 0.36
[3]; [21]
  promoter activity interaction Z-score: 2.53 ± 1.4
[3]; [22]
  promoter activity interaction Z-score: 2.95 ± 1.1
[4]; [8]
  promoter activity interaction Z-score: -0.399 ± 0.35
[4]; [9]
  promoter activity interaction Z-score: -0.581 ± 0.52
[4]; [10]
  promoter activity interaction Z-score: -0.522 ± 0.013
[4]; [11]
  promoter activity interaction Z-score: 0.261 ± 0.35
[4]; [12]
  promoter activity interaction Z-score: -0.73 ± 0.2
[4]; [13]
  promoter activity interaction Z-score: -0.519 ± 0.045
[4]; [14]
  promoter activity interaction Z-score: -0.748 ± 0.082
[4]; [15]
  promoter activity interaction Z-score: 0.0564 ± 0.85
[4]; [16]
  promoter activity interaction Z-score: -1.22 ± 0.24
[4]; [17]
  promoter activity interaction Z-score: -0.836 ± 0.33
[4]; [18]
  promoter activity interaction Z-score: -0.994 ± 0.2
[4]; [19]
  promoter activity interaction Z-score: 0.0122 ± 0.85
[4]; [20]
  promoter activity interaction Z-score: -1.07 ± 0.81
[4]; [21]
  promoter activity interaction Z-score: -1.23 ± 0.21
[4]; [22]
  promoter activity interaction Z-score: -1.04 ± 0.81
[5]; [8]
  promoter activity interaction Z-score: -0.212 ± 0.066
[5]; [9]
  promoter activity interaction Z-score: -1.05 ± 0.051
[5]; [10]
  promoter activity interaction Z-score: 0.174 ± 0.67
[5]; [11]
  promoter activity interaction Z-score: 0.244 ± 0.58
[5]; [12]
  promoter activity interaction Z-score: -0.656 ± 0.16
[5]; [13]
  promoter activity interaction Z-score: -0.174 ± 0.088
[5]; [14]
  promoter activity interaction Z-score: -0.454 ± 0.91
[5]; [15]
  promoter activity interaction Z-score: 0.113 ± 1.1
[5]; [16]
  promoter activity interaction Z-score: -0.785 ± 0.22
[5]; [17]
  promoter activity interaction Z-score: -0.143 ± 0.47
[5]; [18]
  promoter activity interaction Z-score: -0.796 ± 0.055
[5]; [19]
  promoter activity interaction Z-score: -0.553 ± 0.47
[5]; [20]
  promoter activity interaction Z-score: -1.32 ± 0.071
[5]; [21]
  promoter activity interaction Z-score: -1.53 ± 0.59
[6]; [8]
  promoter activity interaction Z-score: -0.509 ± 0.063
[6]; [9]
  promoter activity interaction Z-score: -0.316 ± 0.052
[6]; [10]
  promoter activity interaction Z-score: -0.315 ± 0.048
[6]; [11]
  promoter activity interaction Z-score: -0.181 ± 0.14
[6]; [12]
  promoter activity interaction Z-score: -0.478 ± 0.23
[6]; [13]
  promoter activity interaction Z-score: -0.479 ± 0.017
[6]; [14]
  promoter activity interaction Z-score: -0.494 ± 0.011
[6]; [15]
  promoter activity interaction Z-score: -0.421 ± 0.15
[6]; [16]
  promoter activity interaction Z-score: -0.487 ± 0.045
[6]; [17]
  promoter activity interaction Z-score: -0.43 ± 0.35
[6]; [18]
  promoter activity interaction Z-score: -0.698 ± 0.13
[6]; [19]
  promoter activity interaction Z-score: -0.236 ± 0.11
[6]; [20]
  promoter activity interaction Z-score: 1.26 ± 0.066
[6]; [21]
  promoter activity interaction Z-score: 1.71 ± 1.1
[6]; [22]
  promoter activity interaction Z-score: 1.4 ± 0.082
[7]; [8]
  promoter activity interaction Z-score: 0.221 ± 0.32
[7]; [9]
  promoter activity interaction Z-score: -0.411 ± 0.67
[7]; [10]
  promoter activity interaction Z-score: -0.43 ± 0.067
[7]; [11]
  promoter activity interaction Z-score: 0.426 ± 0.54
[7]; [12]
  promoter activity interaction Z-score: 0.548 ± 0.048
[7]; [13]
  promoter activity interaction Z-score: -0.02 ± 1
[7]; [14]
  promoter activity interaction Z-score: -0.146 ± 0.27
[7]; [15]
  promoter activity interaction Z-score: -0.2 ± 0.11
[7]; [16]
  promoter activity interaction Z-score: -0.165 ± 0.86
[7]; [17]
  promoter activity interaction Z-score: -0.102 ± 0.4
[7]; [18]
  promoter activity interaction Z-score: -0.0689 ± 0.14
[7]; [19]
  promoter activity interaction Z-score: 0.835 ± 0.86
[7]; [20]
  promoter activity interaction Z-score: 1.75 ± 0.63
[7]; [21]
  promoter activity interaction Z-score: 1.55 ± 0.38
[7]; [22]
  promoter activity interaction Z-score: 1.79 ± 0.72
